We go through 36 compounds from PubChem BioAssay (NCI).

Structures are written as SMILES. About 83,000 compounds went through this panel and 20% of them were active in at least one assay; those are over-represented in the sample as a whole.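 Negative percent growth values reflect cell death: -40 means 40% of the cells present at the start died, and -100 means all died.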 A number with no mark means an inactive call. The source made the active and inactive calls. The calls were made as follows: active = growth percent below 10; inactive = the rest.

What all share (experiment): NCI-60 one-dose screen, 48 h (100 = growth as untreated, 0 = no growth, -100 = all killed)
Settings in all cases: 10 µM unless noted

The subject of assay [1] is T-47D breast.
Assay [2] relates to SW-620 colon.
The subject of assay [3] is MCF7 breast.
Assay [4] has as its system HCC-2998 colon.
For assay [5], the system named is KM12 colon.
Assay [6] relates to MDA-MB-435 melanoma.
For assay [7], the system named is HCT-116 colon.
In assay [8] the test system is BT-549 breast.

In the case of `Cc1nc2ccccc2c(/C=C/c2ccc(Cl)cc2)c1C(=O)/C=C/c1ccc(Cl)cc1`, the growth is -15.3% (active) in assay [1]; -37.4% (active) in assay [2]; 3.86% (active) in assay [3]; -74.7% (active) in assay [4]; -38.4% (active) in assay [5].

On to `CCCCn1c(=O)[nH]c(N)c(C(c2ccc(F)cc2)c2c(N)[nH]c(=O)n(CCCC)c2=O)c1=O`, for which the growth in assay [1] was 39.6%; in assay [6] it was 64.7%; in assay [2], 91.1%; in assay [3], 46.8%; in assay [4], 72.9%; in assay [5], 61.3%.

`Cc1cc(C(c2ccccc2)c2ccccc2)ccc1NS(=O)(=O)c1ccccc1`: the growth in assay [1] is 85.6%; in assay [6] it was 114%; in assay [2], 101%; in assay [3] it was 88.3%; in assay [7], 82.1%; in assay [4] it was 104%. In addition, the growth in assay [5] was 97.7%.

On to `Cc1ccc2c(n1)C(=O)C(Oc1ccc(F)cc1)=CC2=O`, for which the growth is 85.4% in assay [8]; 101% in assay [6]; 84.7% in assay [2]; 81.1% in assay [3]; 90.8% in assay [7]; 108% in assay [4]. The growth in assay [5] was 101%.

`C#C[C@]1(O)CC[C@H]2[C@@H]3CC=C4c5sc(N=C(N)N)nc5CC[C@]4(C)[C@H]3CC[C@@]21C`: the growth is 1.23% (active) in assay [1]; -55.9% (active) in assay [6]; -47.1% (active) in assay [2]; 0.374% (active) in assay [3]; -15.9% (active) in assay [4]; -28.6% (active) in assay [5].

`O=C(CCCCCCCn1cc(-c2cccnc2)nn1)Nc1ccccc1-c1ccccc1`: the growth is 28% in assay [1]; 22.5% in assay [6]; 20.6% in assay [2]; 38.5% in assay [3]; 0.699% (active) in assay [7]; 38.1% in assay [4]. The growth in assay [5] was 29.4%.

Take `CO/C(=C1/NC(=O)C(Cc2ccc(O)c(Br)c2)N(C)C(=O)C(C)NC(=O)CCC/C=C(\C)CCC(C)OC1=O)c1ccccc1` (centres undefined): the growth was -0.228% (active) in assay [1]; 3.86% (active) in assay [6]; 18.2% in assay [2]; -17.5% (active) in assay [3]; 8.19% (active) in assay [7]; -36.6% (active) in assay [4]. The growth in assay [5] was 26.9%.

`O=C(C[C@@]1(O)C(=O)Nc2c(Cl)ccc(Cl)c21)c1ccc(C2CC2)cc1`: the growth in assay [1] is 40.5%; in assay [6], -48% (active); in assay [2], 19.4%; in assay [3] it was 16.5%; in assay [4], 9.4% (active); in assay [5] it was 24.7%.

For the compound `CS(=O)(=O)c1ccc(N/N=C/c2c(-c3ccc(S(C)(=O)=O)cc3)[nH]c3ccc(F)cc23)cc1`, the growth in assay [8] is 23.9%; in assay [6] it was 40.3%; in assay [2] it was 59.7%; in assay [3] it was 18.9%; in assay [7], 27.1%; in assay [4], 52.3%. Moreover, the growth in assay [5] was 29.2%.

As to `O=C(/C=C/c1ccccc1)c1ccc2ccccc2c1`, the growth in assay [1] is 47.4%; in assay [6] it was 103%; in assay [3], 49.9%; in assay [7], -5.91% (active); in assay [5], 93.2%.

Turning to `C[C@@H]1C(=O)N(C[C@H](Cc2ccccc2)NC(=O)OCc2ccccc2)[C@]1(Cc1ccccc1)C(=O)OC(C)(C)C`, the growth is 43.3% in assay [1]; 76.9% in assay [6]; 83.2% in assay [2]; 61.1% in assay [3]; 87.7% in assay [4]; 70.3% in assay [5].

As for `Nc1ccc2c(S(=O)(=O)O)ccc(S(=O)(=O)O)c2c1`, the growth in assay [1] was 82.5%; in assay [6] it was 107%; in assay [2] it was 106%; in assay [3], 93.1%; in assay [7], 93.9%; in assay [4], 98.7%. In addition, in assay [5], the growth was 110%.

As for `COc1cc(/C=C/c2nc(Nc3ccc(S(=O)(=O)Nc4cc(C)on4)cc3)c3ccccc3n2)ccc1O`, the growth in assay [8] is 107%; in assay [6], -44.1% (active); in assay [2], 39.1%; in assay [3] it was 30.7%; in assay [7], 54.6%; in assay [4] it was 81.9%. Besides, the growth in assay [5] was 31.8%.

For `CN(C)CCC(O)(Cc1ccccc1)c1ccccc1` (centres undefined), the growth is 96.4% in assay [1]; 91.8% in assay [6]; 110% in assay [3]; 103% in assay [7]; 87% in assay [4].

As to `C[C@@H](C[C@H](CCOCc1cccnc1)c1ccccc1)c1cc2ccccc2o1`, the growth was 102% in assay [8]; 103% in assay [6]; 91.6% in assay [2]; 106% in assay [3]; 75.6% in assay [7]; 101% in assay [4]. The growth in assay [5] was 88%.

In the case of `O=c1[nH]nc(-c2ccc(Cl)cc2)cc1Cc1ccccc1`, the growth in assay [1] was 84.1%; in assay [6], 106%; in assay [2] it was 105%; in assay [3], 92.2%; in assay [7], 93%; in assay [4], 113%. In addition, the growth in assay [5] is 102%.

In the case of `CS(=O)(=O)c1ccc(-c2nc3cc(Cl)ccc3n2CC(=O)N/N=C/c2ccc(Cl)cc2)cc1`, the growth in assay [8] is 41.8%; in assay [6], 73.7%; in assay [2], 75%; in assay [3], 37.4%; in assay [7], 42.1%; in assay [4] it was 73.5%. In addition, in assay [5], the growth is 41%.

Turning to `NS(=O)(=O)c1cnccc1-n1ccc(=O)c(S(N)(=O)=O)c1`, the growth in assay [1] is 84.5%; in assay [6], 91.7%; in assay [2], 97%; in assay [3], 88.8%; in assay [7], 92.5%; in assay [4], 104%. For the same compound, the growth in assay [5] is 93.3%.

Turning to `COc1ccc(-n2ncn(CCCCCCn3cnn(-c4ccc(OC)cc4)c3=O)c2=O)cc1`, the growth was 101% in assay [8]; 102% in assay [6]; 95.2% in assay [2]; 92.7% in assay [3]; 94.5% in assay [7]; 110% in assay [4]. Besides, the growth in assay [5] is 97%.

Take `Cc1cc(Cl)nc(N(CCCNc2ccnc3cc(Cl)ccc23)Cc2ccccn2)n1`: the growth in assay [8] is 54%; in assay [6], 52.7%; in assay [2], 53.3%; in assay [3], 32.9%; in assay [7], 14.9%; in assay [4] it was 74.2%. In assay [5], the growth is 48%.

Turning to `CC(C)OC(=O)OCOP(=O)(OCOC(=O)OC(C)C)C1CCCN(O)C1=O` (centres undefined), the growth in assay [8] is 22.8%; in assay [6] it was 47.3%; in assay [2], 32.3%; in assay [3], 31.9%; in assay [7] it was 13.4%; in assay [4] it was 23.7%. Moreover, in assay [5], the growth is 9.54% (active).

For `Cc1nc(Nc2ccc(NC(=S)Nc3ccccc3)cc2)nc2nc(Nc3cccc(Cl)c3)[nH]c(=O)c12`, the growth was 89.1% in assay [1]; 98.3% in assay [2]; 89.8% in assay [3]; 94.4% in assay [7]; 114% in assay [4]; 106% in assay [5].

Take `CCO/C=N/C1=C(C#N)C(c2ccc(OC)cc2)c2c(c3ccccc3n(C)c2=O)O1` (centres undefined): the growth in assay [8] is 117%; in assay [6], 107%; in assay [2] it was 101%; in assay [3], 94.8%; in assay [7], 102%; in assay [4] it was 106%. The growth in assay [5] is 103%.

With `CC(C)OC(=O)NNC(=O)c1ccncc1`, the growth in assay [1] was 106%; in assay [6], 109%; in assay [2] it was 98.2%; in assay [7], 97.5%; in assay [4] it was 119%; in assay [5], 115%.

Take `CC(=O)Nc1ccc(C(=O)/C=C/c2ccccc2)cc1`: the growth in assay [1] was 74.9%; in assay [6], 89.1%; in assay [2], 90.4%; in assay [3], 24.3%; in assay [7], 1.2% (active); in assay [4], 88.7%. Also, the growth in assay [5] is 22.8%.

Take `Fc1ccc(Nc2nc(Nc3ccc(-c4nc5ccccc5[nH]4)cc3)c3cn[nH]c3n2)cc1`: the growth in assay [1] is 12.1%; in assay [6], 90.3%; in assay [2], 10.9%; in assay [3], 4.38% (active); in assay [4], 82.9%; in assay [5], 54.4%.

With `OC(c1cccc(OCc2ccccc2)c1)c1nnc(-c2ccccc2)o1` (centres undefined), the growth in assay [1] is 72.9%; in assay [6], 101%; in assay [7] it was 101%; in assay [4], 112%; in assay [5], 90.7%.

On to `O=C1C(Cl)C(c2ccccc2Cl)N1n1cnnc1` (centres undefined), for which the growth in assay [8] is 97.3%; in assay [6], 103%; in assay [2] it was 94.5%; in assay [3], 97.4%; in assay [7], 96.4%; in assay [4], 98.4%. Moreover, the growth in assay [5] is 96.9%.

For the compound `CCCCCCNc1cc(C)nc2ccc(OC)cc12`, the growth in assay [8] was 75.5%; in assay [6] it was 64.6%; in assay [2] it was 68.7%; in assay [3], 58.8%; in assay [7] it was 28.5%; in assay [4] it was 48.4%. Moreover, in assay [5], the growth is 66.3%.

On to `N#Cc1c(N)n2c(nc1=Nc1ccc(Cl)cc1)sc1cc(Cl)ccc12`, for which the growth in assay [1] was 73.8%; in assay [6], 102%; in assay [2], 87.9%; in assay [3], 60.5%; in assay [7], 89.1%; in assay [4], 107%. Moreover, the growth in assay [5] is 29.5%.

Turning to `CSc1ccc(Cl)c(C(=O)Nc2sccc2C(N)=O)c1`, the growth was 44.1% in assay [1]; 110% in assay [6]; 96.5% in assay [2]; 64.8% in assay [3]; 109% in assay [7]; 102% in assay [4]. For the same compound, in assay [5], the growth was 99.8%.

For the compound `Cc1ccc(S(=O)(=O)NN/C(N)=N\S(=O)(=O)c2cc(C)c(Cl)cc2SCc2ccccc2)cc1`, the growth in assay [1] was 87.9%; in assay [6], 96.4%; in assay [3] it was 99.8%; in assay [7] it was 94.6%; in assay [4], 107%; in assay [5] it was 97.3%.

On to `O=C(NCc1cn(Cc2cccc(Oc3ccccc3)c2)nn1)c1cccnc1NCc1ccc(Cl)cc1`, for which the growth was 41.1% in assay [8]; -2.51% (active) in assay [6]; 36.9% in assay [2]; 14.9% in assay [3]; 22.1% in assay [7]; 9.38% (active) in assay [4].

Take `Cc1cc2c(F)c(Oc3ncnc(Nc4ccc(N5C[C@@H](C)N[C@@H](C)C5)cc4)c3C#N)cc(F)c2[nH]1`: the growth in assay [1] is -1.93% (active); in assay [6], 19.9%; in assay [2], 3.6% (active); in assay [3], 12.3%; in assay [4] it was 84.1%; in assay [5], 11.9%.

In the case of `CC(=O)Nc1cccc(C2=CC(c3ccc(C)cc3)n3ncnc3N2)c1` (centres undefined), the growth was 87.5% in assay [1]; 112% in assay [6]; 102% in assay [2]; 96.9% in assay [3]; 103% in assay [7]; 112% in assay [4]. Moreover, the growth in assay [5] is 97.2%.

Turning to `CS(=O)(=O)c1ccc(-c2[nH]c3ccc(F)cc3c2/C=N/NC(N)=S)cc1`, the growth was 39.3% in assay [8]; -16.3% (active) in assay [6]; 21.3% in assay [2]; 19.3% in assay [3]; 8.16% (active) in assay [7]; 24.3% in assay [4]. In addition, the growth in assay [5] is 18.5%.
